High-throughput results as filed in PubChem.
Hits are enriched below; roughly 6.9% of the tested compounds scored in any of these assays.
BAZ2B inh: BAZ2B (human) inhibition; AlphaScreen BAZ2B-H3K14Ac peptide displacement; AID 504333; 360,000 compounds, 4.4% hits; Potency, µM (series often up to 114 µM), without a hit: at the highest dose activity change, negative = inhibition, actives largely listed as inhibitors; note: % is set by controls: 0 for no effect and ±100 for the full control effect; nearly all actives have a fitted effect of over 60% in size
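BAZ2B 50 nM plus b-H3(5-23)K14Ac 50 nM, PBS pH 7.4/0.01% Tween-20, 30 min RT; compound added (max 110 uM), 30 min RT; streptavidin donor/Ni-chelate acceptor beads 10 ug/mL final, 20 min dark; AlphaScreen read.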
JMJD2A Tudor: inhibitors of human JMJD2A Tudor domain. Potency, µM (doses to about 114 µM), inactives show at the top dose activity change, negative = inhibition, hits mostly inhibitors. O75164. AlphaScreen JMJD2A-Tudor / H3K4me3 peptide binding. 390,000 compounds, 4.4% hits; note: % is set by controls: 0 for no effect and ±100 for the full control effect; nearly all actives have a fitted effect of over 50% in size
PLK1 PBD block: blocks phosphopeptide binding to human PLK1 polo-box domain. P53350. Plk1 PBD binding of FITC phosphopeptide, fluorescence polarization. Potency, µM, without a hit: max response, negative = inhibition, actives largely listed as inhibitors. 360,000 compounds, 2.8% hits. AID 720504; note: series mostly up to about 57 µM; % is set by controls: 0 for no effect and ±100 for the full control effect; nearly all actives have a fitted effect of over 65% in size
L3MBTL1 inh: blocks human L3MBTL1. Q9Y468. AlphaScreen L3MBTL1–H3K9me1 peptide binding. Potency, µM (titrated, usually from 57.1 µM), inactives show at the highest dose activity, negative = inhibition, actives largely listed as inhibitors. 230,000 compounds, 0.66% hits. AID 485360; note: % is set by controls: 0 for no effect and ±100 for the full control effect; nearly all actives have a fitted effect of over 60% in size
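First, the protein-peptide complex forms for 30 min at room temperature (L3MBTL1 50 nM, biotinylated H3K9me1 peptide 75 nM). Next, compounds are pin-transferred and incubated 30 min. Finally, AlphaScreen beads are added and read after 30 min.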
VDR inhibitor: blocks the human vitamin D receptor; VDR-SRC2-3 peptide fluorescence polarization, 2 h; Potency, µM, inactives show max response, negative = inhibition, most hits filed as inhibitors; 400,000 compounds, 0.93% hits; AID 504847; note: % is set by controls: 0 for no effect and ±100 for the full control effect
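Fluorescence polarization assay measuring small-molecule disruption of VDR binding to the coregulator peptide SRC2-3. Compounds were pin-transferred (23 nl) into the reagent mix and incubated 2 h at room temperature before reading.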
HP1b chromo inh: blocks HP1-beta chromodomain binding to methylated histone tails. 390,000 compounds, 0.56% hits. AID 540317. Potency, µM (doses to about 114 µM), for inactives: top-dose activity change, negative = inhibition, actives largely listed as inhibitors. AlphaScreen HP1-beta / biotin-H3K9me3 peptide binding. P83916; note: nearly all actives have a fitted effect of over 70% in size
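Compound inhibition of the preformed complex between 50 nM HP1-beta and 50 nM biotinylated H3K9me3 peptide was read by AlphaScreen. Buffer was PBS pH 7.4 with 0.01% Tween-20. Incubations ran 30 min at room temperature, with 10 ug/mL donor/acceptor beads.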
An asterisk follows results filed as active; ? = inconclusive; / = no result shown; [ ] = remark or other dose. Calls come from the whole dose curve; as a rule, active = well fitted curve in the direction sought with a large enough effect; inconclusive = small, poorly fitted or top-dose-only effect, or another doubt; inactive = no such curve, though single readings can be large; an effect the other way counts as inactive or inconclusive. Potency is the fitted concentration of half-maximal effect.

SMILES	BAZ2B inh	JMJD2A Tudor	PLK1 PBD block	L3MBTL1 inh	VDR inhibitor	HP1b chromo inh
COc1ccc(-c2nc(SCCOc3ccccc3Cl)n3[nH]c(=O)cc3n2)cc1	-2%	-20%	/	/	1%	-3%
O=[N+]([O-])c1cccc(CN2CCN(c3cccc4[nH]ccc34)CC2)c1	?	56µM*	-14%	/	8%	-29%
C=CCn1c(COc2ccccc2)nnc1SC(C)C(=O)N/N=C/c1cc(Cl)ccc1O (stereo not drawn)	3%	-17%[11.4 µM]	27µM*	/	-24%	?
CC(C)c1ccccc1OCC(O)CN1CCN(S(=O)(=O)c2ccc([N+](=O)[O-])cc2)CC1 (stereo not drawn)	40µM*	20µM*	-5%	/	25%	?
CCCCCCCC/C=C\CCCCCCCC(=O)NCCO	0%	-20%	-15%	10%	1%	29%
COc1cccc(CNC(=O)CSc2ccc(-c3ccccn3)nn2)c1	13µM*	?	-19%	/	10%	21%
Cc1cc(C)cc(C(=O)NCC(=O)OCC(=O)N2c3ccccc3NC(=O)C2(C)C)c1	45µM*	-1%	2%	18µM*	-5%	32%
CCn1c(-c2cccn(Cc3ccccc3)c2=O)n[nH]c1=S	-2%	?	-14%	8%	-6%	18%
COc1cc(/C=N/n2cnnc2)ccc1OCCOc1ccccc1	-3%	-21%	-3%	1%	-1%	17%
Cc1nn(-c2ccccc2)c(C)c1/C=N/n1c(-c2ccc(C(C)(C)C)cc2)n[nH]c1=S	?	?	-14%	-16%	-6%	?
[O-][n+]1c2c(nc3c1-c1ccccc1C3O)CCCC2 (stereo not drawn)	-19%	/	/	10%	/	/
O=C(Nc1ccon1)c1ccc(N2CCCCC2)c([N+](=O)[O-])c1	?	?	?	-45%	-15%	-32%
O=C(CN1CCCCC1)N1CCCc2ccccc21	50µM*	2.5µM*	-9%	/	14%	?
CC1CN(C(=O)CCc2cc(C(C)(C)C)c(O)c(C(C)(C)C)c2)CC(C)O1 (stereo not drawn)	1%	-12%	1%	/	13%	52%
CCN1CCN(c2oc(/C=C/c3cc(OC)c(OC)c(OC)c3)nc2C#N)CC1	-4%	-6%	/	/	0%	37%
CCOC(=O)c1c(NC(=O)C2CCCO2)sc2c1CCC2 (stereo not drawn)	-36%	-5%	-5%	/	-10%	6%
Cc1nn(-c2ccccc2)c(N)c1Sc1ccccc1[N+](=O)[O-]	?	?	-16%	-3%	-22%	-21%
C/C(Cc1ccccc1)=N\NC(=O)CNC(=O)c1ccccc1Br	1%	-8%	-6%	13%	-4%	8%
CC(C)CCn1c(COc2ccccc2)nn(CCC#N)c1=S	20%	10%	-2%	/	0%	34%
S=C(NCc1ccc2[nH]c3c(c2c1)CCCC3)Nc1ccccc1	32µM*	35µM*	-1%	-9%	-12%	?
O=C(NCCCN1CCOCC1)C(=O)N/N=C/c1ccccc1Cl	0%	-13%	-10%	52%	5%	29%
O=C1NN(c2ccccc2)C(=O)/C1=C/c1ccc(Sc2cccc3ccccc23)o1	10µM*	?	12µM*	?	?	?
O=C(Nc1ccc(S(=O)(=O)Nc2nccs2)cc1)c1cnc(Cl)c(Cl)c1	?	-9%	6%	/	16%	21%
O=C1C=C(NC2=CC3OC(c4ccccc4)OCC3OC2=O)CCC1 (stereo not drawn)	5%	1%	-10%	1%	79µM*	42%
CCCn1cc2c(c1-c1ccc(C)cc1)c(=O)n(C)c(=O)n2C	?	-22%	-10%	-9%	8%	22%
SMILES	BAZ2B inh	JMJD2A Tudor	PLK1 PBD block	L3MBTL1 inh	VDR inhibitor	HP1b chromo inh
COc1cc2cc(NC(C)=O)cc(NCc3ccccc3)c2cc1OC	45µM*	?	-4%	-16%	7%	-2%
COc1ccc(CCN(C)Cc2ccc(OC)c(OCc3ccccc3)c2)cc1OC	?	3.2µM*	1%	-4%	9%	-52%
CCOc1ccc(CN2CCC(Cc3ccccc3)CC2)cc1	?	25µM*	-1%	0%	-18%	?
O=C(CN1CCCCC1)Nc1ccc(F)c(Cl)c1	2%	5%	1%	-2%	-16%	21%
Cc1coc2c1C(=O)C(=O)c1c-2ccc2c1CCCC2(C)C	7.9µM*	45µM*	?	?	28µM*	?
CCN(CC)c1ccc(SS(=O)(=O)O)cc1	?	56µM*	6.7µM*	?	79µM*	-22%
COc1ccc(C)cc1NC(=O)c1ccc2c(c1)N(Cc1cccc(Cl)c1)C(=O)c1ccccc1S2=O (stereo not drawn)	-10%	?	/	/	10%	5%
CCCN1C(=O)/C(=C/C=C2\N(CC)c3ccccc3C2(C)C)SC1=S	1.8µM*	11µM*	0%	-16%	-7%	10µM*
CCCCCNC(=O)C(=O)C1C(=O)Nc2ccccc21 (stereo not drawn)	79µM*	?	-10%	/	-7%	51%
Cc1ccccc1N(CC(=O)N/N=C/c1ccc(N(C)C)cc1)C(=O)c1ccccc1	56µM*	20µM*	-4%	/	-14%	?
CC1(C)CC(=O)C2=C(C1)OC(N)=C(C#N)C2C#Cc1ccccc1 (stereo not drawn)	?	-25%	11µM*	-6%	45µM*	42%
Cc1n[nH]c(C)c1CCC(=O)N/N=C/c1c(C)[nH]c2ccccc12	?	-17%	2%	/	9%	27%
Cc1nc2ccc(NC(=O)CCC3CCCC3)cc2s1	14%	-12%	4%	/	-1%	-3%
O=C1CC(Cc2ccccc2)C(=O)N1CCCn1ccnc1 (stereo not drawn)	50µM*	/	/	4%	/	/
O=C(c1ccco1)n1nc(-c2ccc(Cl)cc2)nc1NCc1ccc(F)cc1	-10%	-10%	/	/	7%	38%
CCc1nc2ccccc2n2c(-c3ccccc3)c3c(=O)n(C)c(=O)n(C)c3c12	-7%[57.1 µM]	18%	/	/	-8%	76%
O=C(NCCCn1ccnc1)C1CCCN(S(=O)(=O)c2ccc(F)cc2)C1 (stereo not drawn)	-11%	13µM*	1%	/	-9%	23%
COc1cccc(NC(=S)N/N=C2/CCCCc3ccccc32)c1	40µM*	?	-10%	-30%	-5%	-29%
CCOc1ccc(CCNC(=O)c2cccc(C#N)c2)cc1OCC	-10%	-8%	-17%	-3%	-9%	25%
COc1ccccc1NC(=O)c1cc2c([nH]c1=O)CC(C)(C)CC2=O	4%	-13%	/	/	14%	11%
COc1ccc(CNC(=O)c2ccc3c(c2)CCN3S(=O)(=O)c2ccccc2)cc1	0%	-5%	/	/	11%	30%
